Screens: PubChem, National Center for Advancing Translational Sciences (NCATS)
Abeta yeast res: compounds reversing amyloid beta toxicity in yeast; yeast expressing A-beta42, growth rescue, OD600, 48 h; response scale: 0% DMSO, 100% iron-clioquinol control; Potency, µM (doses to about 46.1 µM), most hits filed as activators; actives 0.063% (n = 410,000); further: nearly all actives have a fitted effect of over 55% in size
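Growth rescue measured by 600 nm absorbance after 48 h yeast culture at 30 C with compound. Values normalized between DMSO and an equimolar ferric chloride plus clioquinol control.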
Mito fusion yeast: mitochondrial division inhibition or fusion activation | actives 0.23% (n = 320,000) | AID 485298 | Potency, µM (series often up to 46.1 µM), for the others: top-dose growth rescue (activation), actives largely listed as activators | S. cerevisiae fusion-defective mutant growth rescue, CellTiterGlo 48 h; further: % of control where 0% means no effect; nearly all actives have a fitted effect of over 45% in size
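Growth-rescue viability read-out: after 48 h at the non-permissive 37C in glycerol/ethanol YPEG, yeast mitochondrial fusion mutants are measured by CellTiterGlo luminescence; compounds (23 nl pinned per well) restoring growth score as division inhibitors or fusion activators.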
TDP43 rescue: rescues yeast growth from TDP-43 toxicity | TDP-43 expressing yeast growth rescue, BacTiter-Glo, 24 h | Potency, µM (titrated, usually from 46.1 µM), without a hit: top-dose growth rescue (activation), most hits filed as activators | actives 1.8% (n = 410,000) | AID 652104; further: % of control where 0% means no effect; nearly all actives have a fitted effect of over 50% in size
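Readout is BacTiter-Glo luminescence of cell growth, so inhibitors register as activators. TDP-43-expressing yeast at OD600=0.02 in galactose medium, after raffinose pregrowth to mid-log, were incubated with compound for 24 hr at 30 deg C.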
FUS yeast rescue: suppressors of FUS proteinopathy in yeast | S. cerevisiae FUS-expressing, growth rescue, OD600, 24 h | Potency, µM (series often up to 76.6 µM), most hits filed as activators | actives 0.24% (n = 390,000);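 further: plate controls were DMSO vehicle for no effect and reference control for full effect; nearly all actives have a fitted effect of over 55% in size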
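Galactose (2%) drives FUS expression in yeast precultured in raffinose; seeding density OD 0.005. Test compounds incubated 24hr at 30C and 99% humidity before absorbance at 600 nm was measured.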
aSyn yeast inh: inhibitors of alpha-synuclein toxicity in yeast; Yeast expressing alpha-synuclein, growth rescue, BacTiter-Glo, 24 h; Potency, µM (doses to about 46.1 µM), without a hit: top-dose growth rescue (activation), most hits filed as activators; actives 0.14% (n = 370,000); further: % of control where 0% means no effect; nearly all actives have a fitted effect of over 65% in size
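Screening used galactose-induced yeast with toxic alpha-synuclein levels, exposed to compound for 24 hr at 30 deg C. Cell growth, read with BacTiter-Glo luminescence, gave the measured signal.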
* = called active by the depositor; i = inactive; ? = inconclusive; · = not tested or not shown; ! = a repeat was not active; [ ] = remark or other dose. A selection: hits, their analogues and other compounds. The true share with any hit is near 2.2%. The call rests on the fitted dose curve; in most records, active means well fitted curve in the direction sought with a large enough effect; inconclusive means small, poorly fitted or top-dose-only effect, or another doubt; inactive means no such curve, though single readings can be large; an effect the other way counts as inactive or inconclusive. Potency means the concentration at half of the fitted maximal effect.

SMILES | Abeta yeast res | Mito fusion yeast | TDP43 rescue | FUS yeast rescue | aSyn yeast inh
CC1(c2nnc(-c3ccccc3)o2)CC(c2cccc(Cl)c2)=NO1 (configuration not stated) | i | 3.2µM* | ? | i | 17%
Cc1ccc2c(c1)N(C(=O)CCC(=O)NCc1ccccc1)CC(C)O2 (configuration not stated) | i | 0% | 0% | i | 0%
CCCCC(c1nnnn1CC1CCCO1)N1CCN(c2nc3ccccc3s2)CC1 (configuration not stated) | i | 14µM* | -4% | i | -3%
CCCc1ccc(C(C)NC(=S)NCc2ccc(F)cc2)cc1 (configuration not stated) | 3.5µM* | -4% | 5% | i | -6%
C=CCN1[C@H](CO)[C@H](c2ccc(C#CC3(O)CCCC3)cc2)[C@@H]1C#N | · | · | · | i | ·
COc1ccc(S(=O)(=O)NCc2cccn2Cc2cc(C)ccc2C)cc1OC | i | · | 35µM* | i | ·
Cc1cccc(N(CC(=O)NCC2CCCO2)C(=O)CCC(=O)Nc2nccs2)c1 (configuration not stated) | i | 11% | 13% | i | -1%
CCc1ccccc1NC(=O)COc1cccc(-n2cnnn2)c1 | i | -17% | -22% | i | 0%
CC1=C(C(=O)Nc2ccc(C)cc2Cl)C2(CCCCC2)OC1=O | i | · | 11µM* | i | ·
Oc1ccc(C=NN=C2c3ccccc3-c3ccccc32)c(O)c1 | i | · | 11µM* | · | -35%
CCc1ccc(CN(Cc2ccco2)c2cnc(S(C)(=O)=O)nc2C(=O)Nc2cccc(C)c2)cc1 | i | · | -7% | i | ·
Oc1cccc(-c2csc(C(O)(c3ccccc3)C(F)(F)F)n2)c1 (configuration not stated) | i | · | 22µM* | i | ?
Cc1ccc(-c2csc(Nc3ccccn3)n2)cc1 | ? | 2% | 3.2µM* | i | -25%
Cc1ccccc1OCC(=O)NCC(=O)OCc1ccc2ccccc2c1 | · | · | · | · | -8%
Cc1ccccc1-c1ccc(CN2C(C(C)C)C(=O)N(Cc3cn(CCC4OCCO4)nn3)CCS2(=O)=O)cc1 (configuration not stated) | i | · | ? | 10µM* | ?
CCC(=O)N1CCc2cc(Br)cc(S(=O)(=O)N3CCCC(C(=O)Nc4ccc(C)c(F)c4)C3)c21 (configuration not stated) | i | · | -12% | i | ·
O=c1c2ccccc2n(Cc2c(F)cccc2Cl)c(=O)n1Cc1ccccc1 | i | · | 3% | i | ·
CCCC(CC)Sc1nc2c([nH]1)c(=S)n(C)c(=O)n2C (configuration not stated) | i | · | 35µM* | · | 7%
N/C(=N\OC(=O)c1ccncc1)c1cccc([N+](=O)[O-])c1 | i | 3% | ? | i | 5%
Cc1ccc(Cl)cc1N1CCN(C(=O)CNC(=O)c2ccc(Br)o2)CC1 | i | 16µM* | 17% | · | 27%
COc1cccc(C(=O)NCCc2csc(-c3ccc(Cl)cc3)n2)c1 | i | · | 35µM* | i | ·
CC(C)c1ccc(CNc2ncccn2)cc1 | i | -1% | 22% | i | 13%
CC(C)Cc1cc(C(=O)N2CCN(c3ccc(F)cc3)CC2)no1 | i | 10% | 22µM* | i | 8%
Cc1ccc(S(=O)(=O)N2CCN(c3nc(-n4cncn4)nc4ccccc34)CC2)cc1 | · | · | · | · | 4%
Cc1cccc(CNC(=O)C2CCN(S(=O)(=O)c3ccc4c(c3)CCCN4C(=O)C3CCC3)CC2)c1 | i | · | 3% | 28µM* | ·
SMILES | Abeta yeast res | Mito fusion yeast | TDP43 rescue | FUS yeast rescue | aSyn yeast inh
CC1CCN(C(=O)CN(c2ccc3c(c2)OCCO3)S(=O)(=O)c2ccccc2)CC1 | i | 15% | 3% | i | 3%
COC(=O)[C@]12C[C@H](CC(=O)N3CCCC3)C(=O)N(CCc3ccc(OC)c(OC)c3)C1=C[C@H](C(C)(C)C)O[C@@H]2C | · | · | · | i | ·
CN1CCN(c2ccc(-c3cccc4nccn34)cn2)CC1 | i | · | 20% | i | -5%
O=C1CCC(C(=O)N2CCCCO2)CN1Cc1ccc(Cl)cc1 (configuration not stated) | i | 1% | 4% | · | -6%
COc1ccccc1NC(=S)NCCSc1ccc(Cl)cc1 | i | 21% | 0% | · | -8%
COc1cccc(NC(=O)CN2CCSc3ccccc32)c1 | i | -2% | 22µM* | i | 12%
Cc1ccc(SCc2nc(-c3ccncc3)no2)cc1 | i | 1% | 16µM* | i | 6%
COc1cc(Br)c(CC(=O)NO)cc1OC | · | · | · | · | 2%
O=C(O)CCc1nc(-c2ccccc2)c(-c2ccccc2)o1 | · | 16µM*! | · | · | -56%
Clc1ccc(CSc2nnc(-c3ccncc3)o2)cc1 | i | 8% | 6.3µM* | i | ·
Cc1cc(S(=O)(=O)Nc2ccc3oc4c(c3c2)CCCC4)ccc1Cl | i | · | 0% | i | ·
CCN(CC)C(=O)c1cccc(-c2csc(C(NC(C)=O)c3cccc(OC)c3)n2)c1 (configuration not stated) | i | · | 13% | ? | -5%
Cc1ccc(Cl)cc1N1CCN(C(=O)c2ccc(C)c(-n3c(C)nc4cccnc43)c2)CC1 | i | · | 7% | 22µM* | ·
CC(C)(C)C(=O)N1CCC[C@H]1C(O)(c1ccccc1)c1ccccc1 | i | 35µM* | -1% | i | 2%
Cc1ccc(NC(=O)c2c(C)oc3ccc(O)c(CN(C)Cc4ccccc4)c23)c(C)c1 | i | · | 7% | i | ·
CC1c2cc3c(cc2CCN1C(=O)c1cccc(Cl)c1)OCCCO3 (configuration not stated) | i | 3% | 13µM* | i | 0%
Nc1ccc2c(c1)C(=O)N(c1cccc3ccccc13)C2=O | i | 0% | 14µM* | i | 11%
CCNC(=O)n1nccc1C(C)Oc1ccccc1 (configuration not stated) | i | 1% | 11µM* | i | 1%
O=C1c2ccccc2C(=O)N1CCc1csc(-c2ccccc2)n1 | i | 10% | 13µM* | i | ?
